Inconclusive results are not listed. Calls of active or inactive are those of the source. Unless noted, the call rests on the fitted dose curve; in most records, active means well fitted curve in the direction sought with a large enough effect in the repeat runs; inconclusive means weak or mixed curves; inactive means no such curve, though single readings can be large; an effect the other way counts as inactive or inconclusive.
What was measured:
[1] = qHTS assay to identify small molecule agonists of the peroxisome proliferator-activated receptor delta (PPARd) signaling pathway - cell viability counter screen (AID 743211); further: nearly all actives have a fitted effect of over 55% in size
Method in brief: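 Tox21 library compounds, delivered in DMSO, were incubated 17 h with PPARd-bla HEK293H cells; cytotoxicity was taken from CellTiter-Glo luminescence read 30 min after reagent addition.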

[2] = target: Peroxisome proliferator-activated receptor delta (Homo sapiens) (UniProt Q03181); assay: qHTS assay to identify small molecule agonists of the peroxisome proliferator-activated receptor delta (PPARd) signaling pathway (AID 743212; calls by dose curve)
Sequence of Peroxisome proliferator-activated receptor delta (Homo sapiens) (Q03181 whole entry, looked up): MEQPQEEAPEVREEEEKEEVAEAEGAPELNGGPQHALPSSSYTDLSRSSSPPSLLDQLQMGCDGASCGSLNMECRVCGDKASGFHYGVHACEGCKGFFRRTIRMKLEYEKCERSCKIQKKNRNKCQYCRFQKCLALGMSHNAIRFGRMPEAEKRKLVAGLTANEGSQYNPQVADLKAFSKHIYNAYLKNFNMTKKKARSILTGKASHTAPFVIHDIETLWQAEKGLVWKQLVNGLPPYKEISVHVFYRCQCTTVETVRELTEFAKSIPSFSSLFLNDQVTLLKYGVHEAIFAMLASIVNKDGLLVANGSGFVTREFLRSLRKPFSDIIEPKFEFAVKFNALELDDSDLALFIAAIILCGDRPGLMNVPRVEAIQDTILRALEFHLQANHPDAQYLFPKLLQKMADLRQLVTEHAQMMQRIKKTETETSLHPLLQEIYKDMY
Method in brief: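 GeneBLAzer PPARd UAS-bla HEK293H cells (beta-lactamase reporter under UAS control), plated and rested 5 h at 37 C, then exposed to compounds in DMSO at 37 C; LiveBLAzer B/G FRET substrate added, 2 h room temperature, fluorescence read.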

[3] = qHTS assay to identify small molecule antagonists of the peroxisome proliferator-activated receptor delta (PPARd) signaling pathway - cell viability counter screen (AID 743213); further: nearly all actives have a fitted effect of over 50% in size
Method in brief: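 Same-well viability: cells pre-incubated 5 h, dosed with compound plus 300 nM L165041, kept 17 h at 37 C, FRET substrate 2 h RT, then CellTiter-Glo 30 min RT and luminescence.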

[4] = target: Peroxisome proliferator-activated receptor delta (Homo sapiens) (UniProt Q03181); assay: qHTS assay to identify small molecule antagonists of the peroxisome proliferator-activated receptor delta (PPARd) signaling pathway (AID 743215; active means well fitted inhibition curve with a large enough effect in the signal ratio in the repeat runs, not every such curve was filed as active; the % refers to the signal ratio;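 further: cells stimulated with agonist L165041 at 300 nM final during compound exposure; series mostly up to about 62 µM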)
Method in brief: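 PPARd UAS-bla HEK293H cells were pre-incubated 5 h at 37 C, then given test compounds in DMSO plus agonist L165041 (300 nM final). After 17 h at 37 C, beta-lactamase FRET substrate was added; fluorescence read after 2 h at room temperature.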

[5] = qHTS assay to identify small molecule agonists of the farnesoid-X-receptor (FXR) signaling pathway - cell viability counter screen (AID 743218); further: nearly all actives have a fitted effect of over 45% in size
Method in brief: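 FXR-UAS-bla HEK 293T cells, plated 5 h at 37 C, were exposed to compounds for 16 h at 37 C. CellTiter-Glo was then added to the same wells as the bla readout; luminescence read after 30 min at room temperature.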

[6] = qHTS assay to identify small molecule antagonists of the farnesoid-X-receptor (FXR) signaling pathway - cell viability counter screen (AID 743221; active means well fitted cell-killing curve with a large enough effect in the repeat runs, not every such curve was filed as active; further: nearly all actives have a fitted effect of over 50% in size)
Method in brief: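 Cytotoxicity is taken from ATP luminescence (CellTiter-Glo, 30 min, room temperature) in FXR-bla HEK 293T cells previously incubated 16 h at 37 C with compound and chenodeoxycholic acid at 50 uM final.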

[7] = target: Vitamin D3 receptor (Homo sapiens) (UniProt P11473); assay: qHTS assay to identify small molecule agonists of the vitamin D receptor (VDR) signaling pathway (AID 743222; calls by dose curve)
Sequence of Vitamin D3 receptor (Homo sapiens) (P11473 whole entry, looked up): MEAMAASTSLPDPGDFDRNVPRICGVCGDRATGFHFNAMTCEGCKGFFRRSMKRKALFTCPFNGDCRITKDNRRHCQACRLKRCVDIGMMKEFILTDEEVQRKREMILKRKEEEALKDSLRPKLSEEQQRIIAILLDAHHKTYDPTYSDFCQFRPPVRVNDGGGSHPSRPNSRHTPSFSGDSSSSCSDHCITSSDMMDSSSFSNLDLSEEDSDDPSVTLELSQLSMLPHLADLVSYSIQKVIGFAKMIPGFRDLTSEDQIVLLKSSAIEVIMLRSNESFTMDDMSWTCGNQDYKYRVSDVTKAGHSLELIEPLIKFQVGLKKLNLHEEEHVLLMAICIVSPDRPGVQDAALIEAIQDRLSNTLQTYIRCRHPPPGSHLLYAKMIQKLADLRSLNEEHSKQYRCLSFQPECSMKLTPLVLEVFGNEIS
Method in brief: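 VDR-bla cells were plated 4 h at 37C/5% CO2, then exposed to compounds in DMSO for 16 h. After LiveBLAzer B/G FRET substrate addition and 2 h at room temperature, beta-lactamase reporter fluorescence was read.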

[8] = target: Vitamin D3 receptor (Homo sapiens) (UniProt P11473); assay: qHTS assay to identify small molecule antagonists of the vitamin D receptor (VDR) signaling pathway (AID 743223; active means well fitted inhibition curve with a large enough effect in the signal ratio in the repeat runs, not every such curve was filed as active; the % refers to the signal ratio)
Method in brief: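 Quantitative HTS in VDR-bla reporter cells stimulated with 1alpha,25-dihydroxyvitamin D3, 3 nM final. Compound exposure 16 h, 37C, 5% CO2. Read-out: beta-lactamase FRET substrate fluorescence, 2 h RT.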

[9] = target: Bile acid receptor (Homo sapiens) (UniProt Q96RI1); assay: qHTS assay to identify small molecule antagonists of the farnesoid-X-receptor (FXR) signaling pathway (AID 743217; active means well fitted inhibition curve with a large enough effect in the signal ratio in the repeat runs, not every such curve was filed as active; the % refers to the signal ratio)
Sequence of Bile acid receptor (Homo sapiens) (Q96RI1 whole entry, looked up): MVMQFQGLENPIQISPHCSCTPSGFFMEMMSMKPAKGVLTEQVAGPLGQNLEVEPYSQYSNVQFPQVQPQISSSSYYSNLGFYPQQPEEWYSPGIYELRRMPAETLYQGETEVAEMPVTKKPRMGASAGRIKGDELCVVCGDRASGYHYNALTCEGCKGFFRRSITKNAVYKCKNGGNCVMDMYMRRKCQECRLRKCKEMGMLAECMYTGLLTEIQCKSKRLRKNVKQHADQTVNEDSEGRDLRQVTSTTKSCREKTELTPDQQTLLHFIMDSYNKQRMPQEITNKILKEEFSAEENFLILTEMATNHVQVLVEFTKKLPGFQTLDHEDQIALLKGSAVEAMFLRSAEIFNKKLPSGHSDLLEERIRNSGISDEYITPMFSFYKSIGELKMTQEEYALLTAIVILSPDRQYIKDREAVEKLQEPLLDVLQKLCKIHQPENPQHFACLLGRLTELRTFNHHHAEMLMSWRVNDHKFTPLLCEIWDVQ
Method in brief: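 FXR-UAS-bla HEK 293T cells pre-incubated 5 h at 37 °C, then exposed to compounds with chenodeoxycholic acid (50 uM final) for 16 h at 37 °C. Beta-lactamase reporter read by LiveBLAzer B/G FRET substrate fluorescence after 2 h at room temperature.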

[10] = target: Bile acid receptor (Homo sapiens) (UniProt Q96RI1); assay: qHTS assay to identify small molecule agonists of the farnesoid-X-receptor (FXR) signaling pathway (AID 743220; active means well fitted activation curve with a large enough effect in the signal ratio in the repeat runs, not every such curve was filed as active; the % refers to the signal ratio)
Method in brief: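 Beta-lactamase reporter under UAS control in GeneBLAzer FXR HEK 293T cells (5000/well) measured with LiveBLAzer FRET substrate after 2 h at room temperature. Compound exposure lasted 16 h at 37C.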
On the % scale 0 is the no-effect control and ±100 the full control effect.

CC(C)CC(=O)O
inactive: outcome [1] | outcome [2] | outcome [3] | outcome [4] | Potency [5] | outcome [6] | outcome [7] | outcome [8]

O=C(O)Cc1ccc(Cl)cc1Cl
inactive: outcome [1] | outcome [2] | outcome [3] | outcome [4] | Potency [5] | outcome [6] | outcome [7]

Cc1ccsc1/C=C/C1=NCCCN1C
inactive: outcome [1] | outcome [2] | outcome [3] | outcome [4] | Potency [9] | outcome [6] | outcome [7] | outcome [8]

CCCCOC(=O)c1ccccc1
inactive: outcome [1] | outcome [2] | outcome [3] | outcome [4] | Potency [5] | outcome [6] | outcome [7]

COc1ccc2nc(SCc3ncc(C)c(OC)c3C)[nH]c2c1
inactive: outcome [1] | outcome [2] | outcome [3] | outcome [4] | Potency [5] | outcome [6] | outcome [7]

CC(C)=CCOC(=O)c1ccccc1
inactive: outcome [1] | outcome [2] | outcome [3] | outcome [4] | Potency [5]

CC(C)CCCC(C)(C)O
inactive: outcome [1] | outcome [2] | outcome [3] | outcome [4] | Potency [5] | outcome [6] | outcome [7]

CCC(C)(CCC(C)C)C(=O)O (stereo not given)
inactive: outcome [1] | outcome [2] | outcome [3] | outcome [4] | Potency [5] | outcome [6] | outcome [7]

NNc1nnc(NN)c2ccccc12
inactive: outcome [1] | outcome [2] | outcome [3] | outcome [4] | Potency [9] | Potency [10] | outcome [8]

CC[C@H](C)C(=O)O[C@H]1C[C@H](O)C=C2C=C[C@H](C)[C@H](CC[C@@H](O)C[C@@H](O)CC(=O)O)[C@H]21
inactive: outcome [1] | outcome [2] | outcome [3] | outcome [4] | Potency [5] | outcome [6] | outcome [7]

CCCCCCCCCC(C)=O
inactive: outcome [1] | outcome [2] | outcome [3] | outcome [4] | Potency [5] | outcome [6] | outcome [7] | outcome [8]

O=C(NCCN1CCOCC1)c1ccc(Cl)cc1
inactive: outcome [1] | outcome [2] | outcome [3] | outcome [4] | Potency [9] | outcome [6] | outcome [7] | outcome [8]

Cc1[nH]cnc1-c1ccc(Cl)cc1
inactive: outcome [1] | outcome [2] | outcome [3] | outcome [4] | Potency [5]

C=Cc1ccccn1
inactive: outcome [1] | outcome [2] | outcome [3] | outcome [4] | Potency [5] | outcome [6] | outcome [7] | outcome [8]

CC(=O)c1sc(C)nc1C
inactive: outcome [1] | outcome [2] | outcome [3] | outcome [4] | Potency [9] | Potency [5] | outcome [7] | outcome [8]

CN=C(NC#N)Nc1ccc(C2=NNC(=O)CC2C)cc1 (stereo not given)
inactive: outcome [1] | outcome [2] | outcome [3] | outcome [4] | Potency [5] | outcome [6] | outcome [7] | outcome [8]

C=COCCOCCOCCOC=C
inactive: outcome [1] | outcome [2] | outcome [3] | outcome [4] | Potency [5] | outcome [6] | outcome [7] | outcome [8]

CC(C)(C)c1nnc(NS(=O)(=O)c2ccc(N)cc2)s1
inactive: outcome [1] | outcome [2] | outcome [3] | outcome [4] | Potency [5] | outcome [6] | outcome [7]

Cc1c(I)c(=O)n(-c2ccccc2)n1C
inactive: outcome [1] | outcome [2] | outcome [3] | outcome [4] | Potency [5]

CCC(C)NC(N)=O (stereo not given)
inactive: outcome [1] | outcome [2] | outcome [3] | outcome [4] | Potency [5] | outcome [6] | outcome [7]

O=S(O)(O)=S
inactive: activity change, negative = cytotoxicity [1] 0.0962% [at 5.95 µM] | activation [2] 0.0872% [at 5.95 µM] | viability change, negative = cytotoxic [3] -0.861% [at 6.26 µM] | ratio activity, negative = inhibition [4] 3.14% [at 6.26 µM] | viability change, negative = cytotoxic [5] 3.63% [at 5.95 µM] | activity change, negative = cytotoxicity [6] 6.74% [at 5.95 µM]

c1ccc2c(c1)ccc1c3ccccc3ccc21
inactive: outcome [1] | outcome [2] | outcome [4] | Potency [9] | Potency [5] | Potency [10] | outcome [6] | outcome [7]

O=C(Nc1ccc(Cl)c(Cl)c1)C1CC1
inactive: outcome [1] | outcome [2] | outcome [3] | outcome [4] | Potency [5] | outcome [6] | outcome [8]

CC(C)NCC(O)COc1cccc2[nH]ccc12 (stereo not given)
inactive: outcome [1] | outcome [2] | outcome [3] | outcome [4] | Potency [5] | outcome [6] | outcome [8]

CC(=O)Nc1cccc(C)c1
inactive: outcome [1] | outcome [2] | outcome [3] | Potency [5] | outcome [6]

CCC(CC)CO
inactive: outcome [1] | outcome [2] | outcome [3] | outcome [4] | outcome [6] | outcome [7] | outcome [8]

COP(=O)(OC)OC(c1ccc(Cl)cc1)P(=O)(OC)OC (stereo not given)
inactive: outcome [1] | outcome [2] | outcome [3] | outcome [4] | Potency [5] | outcome [6] | outcome [7] | outcome [8]

CC1COc2ccccc2N1 (stereo not given)
inactive: outcome [1] | outcome [2] | outcome [3] | outcome [4] | Potency [5] | outcome [7]

CCOC(=O)c1ccc(OC(=O)CCCCCN=C(N)N)cc1
inactive: outcome [1] | outcome [2] | outcome [3] | outcome [6]

COC(=O)[C@@H]1[C@H]2C[C@H]3c4[nH]c5ccccc5c4CCN3C[C@@H]2CC[C@@H]1O
inactive: outcome [1] | outcome [2] | outcome [3] | Potency [5] | outcome [6] | outcome [7] | outcome [8]

CCCCNC1CC(C)(C)NC(C)(C)C1
inactive: outcome [1] | outcome [2] | outcome [3] | outcome [4] | Potency [5] | outcome [6] | outcome [7] | outcome [8]

Reference: PubChem BioAssay (Tox21)
